# Values joined by “and” are separate entries in the source; they are usually repeats but may differ in a detail not shown here. Equal entries are not always repeated. In all, about 5,500 compounds went through this assay and about 2,000 (36%) were called active. About 18% were inconclusive and are not listed. This is one part of the list. Values without a mark were called inactive. Rule as the data show it: active = normalized growth mostly below about 0.91 (no sharp cut-off); inconclusive = no clear call, values can overlap the other calls; inactive = mostly above about 0.92.
# Experiment: chemical genetic growth profiling, strain panel (AID 1159580);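 also: tested at 20 µM; growth read once vehicle control cultures reached saturation at 30 °C; 1 = growth at the plate median or of vehicle wells; lower values mean less growth of the strain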
# Details: S. cerevisiae deletion strains, growth OD
smiles,measurement,setting,value
C[C@]12CCC(=O)C=C1C=CC1C2CC[C@@]2(C)C1CC[C@@]21CCC(=O)O1 (stereo partly drawn),normalized growth,"locus YAL013W, strain DEP1, stronger effect = lower value",0.956
same,normalized growth,"locus YAL021C, strain ccr4, stronger effect = lower value",0.971
same,normalized growth,"locus YAL026C, strain drs2, stronger effect = lower value",0.97
same,normalized growth,"locus YAL030W, strain snc1, stronger effect = lower value",0.974
same,normalized growth,"locus YBL061C, strain skt5, stronger effect = lower value",0.977
same,normalized growth,"locus YBR009C, strain hhf1, stronger effect = lower value",0.962
same,normalized growth,"locus YBR021W, strain FUR4, stronger effect = lower value",1
same,normalized growth,"locus YBR023C, strain chs3, stronger effect = lower value",0.979
same,normalized growth,"locus YBR171W, strain sec66, stronger effect = lower value",0.966
same,normalized growth,"locus YBR229C, strain ROT2, stronger effect = lower value",0.979
same,normalized growth,"locus YBR231C, strain swc5, stronger effect = lower value",0.989
same,normalized growth,"locus YBR279W, strain paf1, stronger effect = lower value",0.983
same,normalized growth,"locus YCL011C, strain gbp2, stronger effect = lower value",0.968
same,normalized growth,"locus YCL016C, strain dcc1, stronger effect = lower value",0.976
same,normalized growth,"locus YCL029C, strain bik1, stronger effect = lower value",0.949
same,normalized growth,"locus YCL061C, strain MRC1, stronger effect = lower value",0.954
same,normalized growth,"locus YCL069W, strain vba3, stronger effect = lower value",0.974
same,normalized growth,"locus YCR088W, strain abp1, stronger effect = lower value",0.974
same,normalized growth,"locus YDL005C, strain med2, stronger effect = lower value",0.98
same,normalized growth,"locus YDL035C, strain GPR1, stronger effect = lower value",0.962
same,normalized growth,"locus YDL040C, strain nat1, stronger effect = lower value",0.977
same,normalized growth,"locus YDL074C, strain BRE1, stronger effect = lower value",0.872
same,normalized growth,"locus YDL101C, strain DUN1, stronger effect = lower value",0.877 (active)
same,normalized growth,"locus YDL185W, strain tfp1, stronger effect = lower value",0.967
same,normalized growth,"locus YDL192W, strain arf1, stronger effect = lower value",0.866 (active)
same,normalized growth,"locus YDR001C, strain nth1, stronger effect = lower value",0.952
same,normalized growth,"locus YDR069C, strain doa4, stronger effect = lower value",0.984
same,normalized growth,"locus YDR101C, strain arx1, stronger effect = lower value",0.955
same,normalized growth,"locus YDR137W, strain rgp1, stronger effect = lower value",0.75 (active)
same,normalized growth,"locus YDR150W, strain NUM1, stronger effect = lower value",0.985
same,normalized growth,"locus YDR159W, strain sac3, stronger effect = lower value",0.901
same,normalized growth,"locus YDR162C, strain NBP2, stronger effect = lower value",0.584 (active)
same,normalized growth,"locus YDR195W, strain ref2",1.12
same,normalized growth,"locus YDR297W, strain sur2, stronger effect = lower value",0.981
same,normalized growth,"locus YDR318W, strain mcm21, stronger effect = lower value",0.956
same,normalized growth,"locus YDR334W, strain swr1, stronger effect = lower value",0.977
same,normalized growth,"locus YDR335W, strain msn5, stronger effect = lower value",0.976
same,normalized growth,"locus YDR388W, stronger effect = lower value",0.969
same,normalized growth,"locus YDR392W, strain spt3, stronger effect = lower value",0.662 (active)
same,normalized growth,"locus YDR502C, strain sam2, stronger effect = lower value",0.914 (active)
same,normalized growth,"locus YEL003W, strain gim4, stronger effect = lower value",0.962
same,normalized growth,"locus YEL037C, strain rad23, stronger effect = lower value",0.971
same,normalized growth,"locus YEL061C, strain CIN8 (second series), stronger effect = lower value",0.967
same,normalized growth,"locus YEL061C, strain CIN8, stronger effect = lower value",0.978
same,normalized growth,"locus YER015W, strain faa2, stronger effect = lower value",0.979
same,normalized growth,"locus YER016W, strain bim1, stronger effect = lower value",0.975
same,normalized growth,"locus YER110C, stronger effect = lower value",0.965
same,normalized growth,"locus YER111C, strain swi4, stronger effect = lower value",0.962
same,normalized growth,"locus YER155C, strain BEM2 (second series), stronger effect = lower value",0.988
same,normalized growth,"locus YER155C, strain BEM2, stronger effect = lower value",0.996
same,normalized growth,"locus YER167W, strain BCK2, stronger effect = lower value",0.956
same,normalized growth,"locus YFR010W, strain ubp6, stronger effect = lower value",0.986
same,normalized growth,"locus YGL078C, strain dbp3, stronger effect = lower value",0.985
same,normalized growth,"locus YGL086W, strain mad1, stronger effect = lower value",0.917 (active)
same,normalized growth,"locus YGL167C, strain pmr1, stronger effect = lower value",0.968
same,normalized growth,"locus YGL173C, strain kem1, stronger effect = lower value",0.953
same,normalized growth,"locus YGL227W, strain vid30, stronger effect = lower value",0.988
same,normalized growth,"locus YGL240W, strain doc1, stronger effect = lower value",0.992
same,normalized growth,"locus YGL248W, strain PDE1, stronger effect = lower value",0.919
same,normalized growth,"locus YGL253W, strain hxk2, stronger effect = lower value",0.947
same,normalized growth,"locus YGR135W, strain pre9, stronger effect = lower value",0.936
same,normalized growth,"locus YGR252W, strain gcn5, stronger effect = lower value",0.969
same,normalized growth,"locus YHR013C, strain ard1, stronger effect = lower value",0.901
same,normalized growth,"locus YHR027C, strain rpn1, stronger effect = lower value",0.982
same,normalized growth,"locus YHR030C, strain SLT2, stronger effect = lower value",0.948 and 0.967
same,normalized growth,"locus YHR079C, strain IRE1 (second series), stronger effect = lower value",0.971
same,normalized growth,"locus YHR079C, strain IRE1, stronger effect = lower value",0.98
same,normalized growth,"locus YHR094C, strain hxt1, stronger effect = lower value",0.974
same,normalized growth,"locus YHR129C, strain ARP1, stronger effect = lower value",0.939
same,normalized growth,"locus YHR142W, strain chs7, stronger effect = lower value",0.922
same,normalized growth,"locus YHR200W, strain rpn10, stronger effect = lower value",0.984
same,normalized growth,"locus YIL066C, strain RNR3, stronger effect = lower value",0.95
same,normalized growth,"locus YIL073C, strain SPO22, stronger effect = lower value",0.948
same,normalized growth,"locus YIL125W, strain kgd1, stronger effect = lower value",0.979
same,normalized growth,"locus YIR030C, strain dcg1, stronger effect = lower value",0.979
same,normalized growth,"locus YJL092W, strain hpr5, stronger effect = lower value",0.963
same,normalized growth,"locus YJL095W, strain BCK1 (second series), stronger effect = lower value",0.984
same,normalized growth,"locus YJL095W, strain BCK1, stronger effect = lower value",0.807 and 0.975
same,normalized growth,"locus YJL115W, strain asf1, stronger effect = lower value",0.971
same,normalized growth,"locus YJL129C, strain trk1, stronger effect = lower value",0.95
same,normalized growth,"locus YJL134W, strain LCB3, stronger effect = lower value",0.982
same,normalized growth,"locus YJL154C, strain vps35, stronger effect = lower value",0.979
same,normalized growth,"locus YJL164C, strain tpk1, stronger effect = lower value",0.946
same,normalized growth,"locus YJL166W, strain qcr8, stronger effect = lower value",0.993
same,normalized growth,"locus YJL168C, strain set2, stronger effect = lower value",0.969
same,normalized growth,"locus YJL187C, strain SWE1 (second series), stronger effect = lower value",0.931
same,normalized growth,"locus YJL187C, strain SWE1, stronger effect = lower value",0.973
same,normalized growth,"locus YJR043C, strain POL32, stronger effect = lower value",1.06
